This passage reports Potency and outcome results from PubChem BioAssay (NCATS).

Structures are written as SMILES. Inconclusive results are not listed. Calls of active or inactive are those of the source. Unless noted, calls follow the shape of the dose curve; as a rule, active = well fitted curve in the direction sought with a large enough effect; inconclusive = small, poorly fitted or top-dose-only effect, or another doubt; inactive = no such curve, though single readings can be large; an effect the other way counts as inactive or inconclusive.

Assay [1] in a line: Cytometry Cell-Based qHTS for Inhibitors of the mTORC1 Signaling Pathway in MEF cells (AID 2668).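 Also: Tsc2-/- p53-/- mouse embryonic fibroblasts stably re-expressing wild-type Tsc2; percent cells positive for phospho-rpS6 Ser235/236 relative to propidium iodide stain; series mostly up to about 38 µM.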 The essentials:
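Tsc2-/-, p53-/- MEFs re-expressing WT Tsc2; cpd 24 hrs, 37 degree Celsius; PFA fix, Alexa-488 p-rpS6 (Ser235/236) Ab 2 hrs RT, PI counterstain; Acumen 488nm scan; p-S6/PI ratio → % positive cells; PI count = viability.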
A general note: Quantitative high-throughput screening tests each substance at several concentrations.

A short description of assay [2]: Validation screen for inhibitors of Lassa infection (AID 463096; calls by dose curve; also: potency is read from the fitted curve at half-maximal effect).
Assay [3] is described as follows: Validation screen for small molecules that induce DNA re-replication in MCF 10A normal breast cells (AID 463097). Also: nearly all actives have a fitted effect of over 60% in size. The essentials:
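Image-based qHTS: normal breast cells are incubated with compound for 48 hr, stained with Hoechst, and scanned for total nuclear fluorescence. Compounds raising the fraction of nuclei with elevated DNA content count as re-replication inducers.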

In assay [4] the target is Ubiquitin carboxyl-terminal hydrolase 2 (Homo sapiens) (UniProt O75604). Nature of the assay: qHTS Validation Assay for Inhibitors of Ubiquitin-specific Protease USP2a Using CHOP2 as the Reporter (AID 463106). The essentials:
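Readout was coupled fluorescence (Ex 485/Em 531 nm), read 60 min after adding 25 nM final Ub-CHOP2 and 25 nM reporter substrate. Beforehand, 10 nM final USP2 core had 30 min at RT with compound in pH 8.0 buffer. Curves were fitted after normalization to NEM and flagged for artifacts using time-zero reads.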

In assay [5] the target is DNA polymerase III PolC-type (Bacillus subtilis (strain 168)) (UniProt P13267). Kind of assay: qHTS Validation Assay for the Inhibitors of DNA Replication in Gram-Positive Bacteria (AID 485295).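 Also: reconstituted holoenzyme with PolC plus beta clamp SSB and primase; PicoGreen fluorescence of double-stranded DNA made on primed circular M13 template; series mostly up to about 57 µM.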 In outline: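 First, compound is mixed with the reconstituted replication complex and held at room temperature. Next, circular single-stranded M13Gori with nucleotides starts synthesis. Finally, PicoGreen in EDTA halts the reaction and stains double-stranded product for fluorescence reading.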

Assay [6] deals with Tumor susceptibility gene 101 protein (Homo sapiens) (UniProt Q99816). Kind of assay: qHTS Validation Assay for Iinhibitors of HIV-1 Budding by Blocking the Interaction of PTAP/TSG101 (AID 485342; calls by dose curve). The essentials: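 Binding of a FITC-tagged PTAP-motif peptide (50 nM) to the Tsg101 binding domain (10 uM) is monitored by fluorescence polarization. Compounds are pin-delivered before peptide addition, and incubation runs 20 min at room temperature.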

Assay [7] is described as follows: qHTS Validation Assay to Find Inhibitors of Chronic Active B-Cell Receptor Signaling (AID 485345; active = well fitted curve in the direction sought with a large enough effect in the main read-out, with a control signal flat, not every such curve was filed as active). In outline:
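Read-out: ratio of filter-corrected green (IkappaBalpha fusion) to red (native) luciferase signal in doxycycline-induced TMD8 cells after 4 h at 37C. Titration spanned 46 uM–3 nM; Data were normalised to basal cells and 10 uM MG-132 wells.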

Assay [8] deals with Beta-2 adrenergic receptor (Homo sapiens) (UniProt P07550). Nature of the assay: qHTS validation assay of beta-arrestin-biased ligands of beta2-adrenergic receptor (AID 485366). The essentials:
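Compound series up to 46 microM applied to beta2-AR/beta-arrestin Tango cells, 18 hr, 37 degrees C, 5% CO2. Read-out: tTA-driven luciferase luminescence, converted to %Activity; concentration-response curves assigned curve classes.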

A short description of assay [9]: Quantitative high throughput screen for delayed death inhibitors of the malarial parasite plastid, 96 hour incubation (AID 488745). Also: nearly all actives have a fitted effect of over 70% in size. Also: potency is read from the fitted curve at half-maximal effect. The essentials:
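Two-generation (96 h) exposure of luciferase-reporter P. falciparum in erythrocytes, 2% hematocrit, 0.1% parasitemia final, 37 C, 5% CO2, RPMI 1640 with 0.5% Albumax. Growth inhibition scored by reduced luminescence.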

The nature of assay [10]: Quantitative high throughput screen for delayed death inhibitors of the malarial parasite plastid, 48 hour incubation (AID 488752). Also: nearly all actives have a fitted effect of over 65% in size. Also: potency is read from the fitted curve at half-maximal effect. The essentials:
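Cultures: infected erythrocytes at final 2% hematocrit and 0.1% parasitemia in Albumax-supplemented RPMI. Parasites express integrated firefly luciferase. Incubation with compound lasts 48 h before luminescent detection of remaining reporter activity.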

For assay [11], the target named is Thioredoxin reductase 1, cytoplasmic (Rattus norvegicus) (UniProt O89049). Kind of assay: qHTS Assay for Substrates of Mammalian Selenoprotein Thioredoxin Reductase 1 (TrxR1) (AID 488772).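 Also: series mostly up to about 57 µM; a drop in NADPH fluorescence below the no-compound background marks a TrxR1 substrate.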 The essentials:
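In this dual-purpose format, potential substrates are identified from the first fluorescence read after selenite addition, not from the 8-minute delta. Rat enzyme is preincubated with NADPH and then with compound at ~22 deg C.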

The target is the same in assay [12]. Nature of the assay: qHTS Assay for Inhibitors of Mammalian Selenoprotein Thioredoxin Reductase 1 (TrxR1) (AID 488773). Also: nearly all actives have a fitted effect of over 40% in size. Also: potency is read from the fitted curve at half-maximal effect. To be noted: Potency: inhibition. In outline:
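Inhibition is scored from the loss of NADPH fluorescence between first and last reads of an 8-min kinetic run. Selenite (400 uM) was the substrate, added after 15 min compound preincubation at room temperature.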

The target of assay [13] is Flap endonuclease 1 (Homo sapiens) (UniProt P39748). Nature of the assay: qHTS Validation Assay for the Inhibitors of Human Flap endonuclease 1 (FEN1) (AID 488816). In outline:
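qHTS format: compounds and 10 nM FEN1 incubated 15 min at room temperature before adding 50 nM substrate. Cleavage followed by reads at 0 and 15 min; normalized data fitted to a four-parameter Hill curve.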

For assay [14], the target named is M-phase phosphoprotein 8 (Homo sapiens) (UniProt Q99549). Kind of assay: qHTS Validation Assay for Inhibitors for MPP8 Chromodomain Interactions with Methylated Histone Tails (AID 488949).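 Also: 50 nM MPP8 with 50 nM peptide preformed then compounds added for 30 min; AlphaScreen signal from MPP8 chromodomain bound to biotinylated H3K9me3 peptide; top concentration of the series differs between compounds; nearly all actives have a fitted effect of over 55% in size.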 The essentials:
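50 nM MPP8 + 50 nM b-H3K9me3 peptide, PBS pH 7.4/0.01% Tween-20, 30 min RT; + cpd 30 min RT; + AlphaScreen donor/Ni-chelate acceptor beads 10 ug/mL final, 30 min dark; luminescence read.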

The target in assay [15] is Chromobox protein homolog 1 (Homo sapiens) (UniProt P83916). Nature of the assay: qHTS Validation Assay for Inhibitors of HP1-beta Chromodomain Interactions with Methylated Histone Tails (AID 488953). Also: nearly all actives have a fitted effect of over 50% in size. Also: potency is read from the fitted curve at half-maximal effect. In outline: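 Compounds pinned into a preassembled complex of HP1-beta and trimethyl-K9 histone H3(1-18) biotin peptide (50 nM each; PBS pH 7.4, 0.01% Tween-20). After 30 min, bead-based AlphaScreen detection followed.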

Assay [16] addresses Methanococcus maripaludis chaperonin (MmCpn) (UniProt Q6LX38). Nature of the assay: High-Throughput Screening for Modulators of Cytosolic Chaperonin Activity: MmCpn Primary Screen (AID 488978).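 Also: 50 nM MmCpn enzyme hydrolysing 30 µM ATP at 37 °C.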 In outline:
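Steps: chaperonin 50 nM final; add compound, 5 min RT; start with ATP, 30 uM final; hold 10 min at 37C; add ADP Transcreener HTRF reagent, 5 min; read ex 320, em 590 and 665 nm.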

Assay [17] deals with Transient receptor potential cation channel subfamily V member 1 (Homo sapiens) (UniProt Q8NER1). Nature of the assay: HTS Assay for Compounds that Act as Enhancers of the Vanilloid Receptor 1 (AID 488979). In outline: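 Calcium influx kinetics via Fluo-8 (480/520 nm) in TRPV1-expressing cells, 2000/well cultured overnight at 35.5C. Compound-alone read 3 min (agonist phase), followed by EC20 capsaicin challenge for 2 min (enhancer phase).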

For assay [18], the target named is Thyrotropin receptor (Homo sapiens) (UniProt P16473). Nature of the assay: qHTS Assay for Antagonists of the Thyroid Stimulating Hormone Receptor (AID 488980). Also: series mostly up to about 58 µM. In outline:
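Readout is cAMP by HTRF competition between cellular cAMP and cAMP-d2 for a cryptate-labelled antibody. Antagonism was assessed in TSHR-transfected HEK293 cells stimulated with 4 nM TSH (EC80, final) in the presence of RO 20-1724.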

Assay [19] concerns the target D(1A) dopamine receptor (Homo sapiens) (UniProt P21728). Nature of the assay: HTS Assay for Allosteric Agonists of the Human D1 Dopamine Receptor: Primary Screen for Agonists (AID 488981). The essentials:
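Calcium flux in an inducible, force-coupled HEK293 Trex D1 line (overnight at 30 C): agonist mode is the 180 s kinetic read after compound; potentiator mode is the following 180 s read after dopamine at EC20.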

The target of assay [20] is ATP-dependent 6-phosphofructokinase (Trypanosoma brucei brucei) (UniProt O15648). Kind of assay: qHTS Validation Assay to Find Inhibitors of T. brucei phosphofructokinase (AID 485368). In outline: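 qHTS format, up to 57 uM. PFK 1.25 nM; F6P 0.5 mM; ATP 0.1 mM; 5 mM MgCl2, 0.01% Tween20, 0.1% BSA; 0.1 M TEA pH 8.0; 45 min RT; ADP-Glo readout; no-enzyme control = full inhibition.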
Sequence of ATP-dependent 6-phosphofructokinase (Trypanosoma brucei brucei) (O15648 whole entry, looked up): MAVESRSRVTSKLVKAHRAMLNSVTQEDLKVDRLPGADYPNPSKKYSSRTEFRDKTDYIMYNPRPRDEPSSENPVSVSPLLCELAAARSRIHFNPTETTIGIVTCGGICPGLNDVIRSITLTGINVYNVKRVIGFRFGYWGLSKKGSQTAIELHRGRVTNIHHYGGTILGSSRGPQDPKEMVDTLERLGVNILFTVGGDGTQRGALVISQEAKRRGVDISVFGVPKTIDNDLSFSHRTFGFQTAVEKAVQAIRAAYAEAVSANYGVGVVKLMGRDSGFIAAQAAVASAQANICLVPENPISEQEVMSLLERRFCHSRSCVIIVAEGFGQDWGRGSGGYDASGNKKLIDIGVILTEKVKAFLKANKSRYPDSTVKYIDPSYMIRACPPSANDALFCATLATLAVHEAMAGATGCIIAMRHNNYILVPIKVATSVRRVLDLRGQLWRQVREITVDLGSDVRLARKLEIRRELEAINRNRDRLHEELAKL

Sequence of Methanococcus maripaludis chaperonin (MmCpn) (Q6LX38 1-543): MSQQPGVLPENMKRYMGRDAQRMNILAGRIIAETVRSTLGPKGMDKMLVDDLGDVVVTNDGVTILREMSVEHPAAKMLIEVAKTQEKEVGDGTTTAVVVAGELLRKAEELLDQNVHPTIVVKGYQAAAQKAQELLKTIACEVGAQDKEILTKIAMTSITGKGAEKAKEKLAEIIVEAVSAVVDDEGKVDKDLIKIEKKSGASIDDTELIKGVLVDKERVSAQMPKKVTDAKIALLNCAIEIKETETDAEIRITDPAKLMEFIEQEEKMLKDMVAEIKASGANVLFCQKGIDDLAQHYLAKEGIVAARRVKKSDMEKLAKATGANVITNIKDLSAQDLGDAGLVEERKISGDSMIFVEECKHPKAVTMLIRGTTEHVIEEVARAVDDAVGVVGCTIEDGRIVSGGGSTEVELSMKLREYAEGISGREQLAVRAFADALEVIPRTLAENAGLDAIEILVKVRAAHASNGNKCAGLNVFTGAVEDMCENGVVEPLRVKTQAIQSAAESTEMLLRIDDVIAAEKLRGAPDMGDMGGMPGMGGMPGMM
Sequence of Thioredoxin reductase 1, cytoplasmic (Rattus norvegicus) (O89049 whole entry, looked up): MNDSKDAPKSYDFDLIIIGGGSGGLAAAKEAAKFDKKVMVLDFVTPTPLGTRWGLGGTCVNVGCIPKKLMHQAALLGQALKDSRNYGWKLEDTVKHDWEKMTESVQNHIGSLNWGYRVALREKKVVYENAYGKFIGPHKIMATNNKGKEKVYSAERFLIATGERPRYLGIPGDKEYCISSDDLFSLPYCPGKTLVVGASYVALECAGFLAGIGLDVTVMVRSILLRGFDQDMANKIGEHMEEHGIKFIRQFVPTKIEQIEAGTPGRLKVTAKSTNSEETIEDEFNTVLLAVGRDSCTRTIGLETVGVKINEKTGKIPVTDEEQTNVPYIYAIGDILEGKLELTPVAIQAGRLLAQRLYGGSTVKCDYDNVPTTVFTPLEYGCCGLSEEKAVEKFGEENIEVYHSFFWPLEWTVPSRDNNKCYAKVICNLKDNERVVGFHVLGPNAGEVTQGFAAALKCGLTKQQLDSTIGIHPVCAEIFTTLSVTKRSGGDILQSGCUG
Sequence of D(1A) dopamine receptor (Homo sapiens) (P21728 whole entry, looked up): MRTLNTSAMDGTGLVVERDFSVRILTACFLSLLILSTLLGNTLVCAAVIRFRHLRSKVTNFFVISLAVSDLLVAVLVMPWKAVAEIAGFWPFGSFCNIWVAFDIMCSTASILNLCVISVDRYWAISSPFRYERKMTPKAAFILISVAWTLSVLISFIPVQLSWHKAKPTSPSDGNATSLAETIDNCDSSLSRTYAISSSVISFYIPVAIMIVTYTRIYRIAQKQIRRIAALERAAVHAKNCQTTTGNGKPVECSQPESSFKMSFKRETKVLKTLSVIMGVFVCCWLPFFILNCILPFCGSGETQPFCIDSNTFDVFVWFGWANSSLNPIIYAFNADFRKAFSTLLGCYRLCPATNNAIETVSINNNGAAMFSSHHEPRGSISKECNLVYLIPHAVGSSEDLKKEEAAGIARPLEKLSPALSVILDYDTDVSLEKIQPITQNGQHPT
Sequence of Ubiquitin carboxyl-terminal hydrolase 2 (Homo sapiens) (O75604 whole entry, looked up): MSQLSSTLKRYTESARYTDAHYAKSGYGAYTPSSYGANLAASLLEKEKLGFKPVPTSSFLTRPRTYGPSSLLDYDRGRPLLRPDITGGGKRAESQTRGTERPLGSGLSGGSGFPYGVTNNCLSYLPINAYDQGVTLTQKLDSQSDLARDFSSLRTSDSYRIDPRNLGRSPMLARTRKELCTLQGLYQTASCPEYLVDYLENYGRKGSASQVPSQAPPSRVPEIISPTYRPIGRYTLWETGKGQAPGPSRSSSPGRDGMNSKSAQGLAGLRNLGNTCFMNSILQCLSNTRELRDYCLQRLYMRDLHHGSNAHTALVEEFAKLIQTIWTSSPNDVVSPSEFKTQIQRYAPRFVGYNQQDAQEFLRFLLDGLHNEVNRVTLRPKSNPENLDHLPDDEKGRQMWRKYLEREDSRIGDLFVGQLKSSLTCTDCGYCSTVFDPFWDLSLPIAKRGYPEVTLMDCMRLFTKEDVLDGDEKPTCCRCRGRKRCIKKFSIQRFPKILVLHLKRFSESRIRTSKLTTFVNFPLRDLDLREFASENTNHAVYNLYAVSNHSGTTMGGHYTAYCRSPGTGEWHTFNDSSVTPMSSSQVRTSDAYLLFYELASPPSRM
Sequence of Transient receptor potential cation channel subfamily V member 1 (Homo sapiens) (Q8NER1 whole entry, looked up): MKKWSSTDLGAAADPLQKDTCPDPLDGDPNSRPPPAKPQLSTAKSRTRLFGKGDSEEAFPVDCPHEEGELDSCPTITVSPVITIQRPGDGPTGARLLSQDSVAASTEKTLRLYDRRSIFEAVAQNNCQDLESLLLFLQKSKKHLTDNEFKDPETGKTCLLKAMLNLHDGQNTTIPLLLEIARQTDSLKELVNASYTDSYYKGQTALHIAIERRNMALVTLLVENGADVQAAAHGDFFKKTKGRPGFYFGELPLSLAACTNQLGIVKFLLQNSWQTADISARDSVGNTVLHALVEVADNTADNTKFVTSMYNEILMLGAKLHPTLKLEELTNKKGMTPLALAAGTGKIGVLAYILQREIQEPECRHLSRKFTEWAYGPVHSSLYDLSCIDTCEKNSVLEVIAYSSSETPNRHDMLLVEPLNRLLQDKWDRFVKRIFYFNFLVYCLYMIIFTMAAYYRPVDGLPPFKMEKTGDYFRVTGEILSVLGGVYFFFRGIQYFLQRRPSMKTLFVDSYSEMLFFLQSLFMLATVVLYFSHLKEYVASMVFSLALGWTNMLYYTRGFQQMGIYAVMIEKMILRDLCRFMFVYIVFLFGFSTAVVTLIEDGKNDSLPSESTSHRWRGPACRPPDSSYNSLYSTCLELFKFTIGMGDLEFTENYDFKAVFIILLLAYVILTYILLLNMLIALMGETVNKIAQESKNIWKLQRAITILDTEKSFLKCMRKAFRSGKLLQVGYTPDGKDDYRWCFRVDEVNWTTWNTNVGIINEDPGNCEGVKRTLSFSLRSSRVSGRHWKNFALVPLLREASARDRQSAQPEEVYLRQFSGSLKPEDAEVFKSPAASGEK
Sequence of Tumor susceptibility gene 101 protein (Homo sapiens) (Q99816 whole entry, looked up, the tested form may be a part): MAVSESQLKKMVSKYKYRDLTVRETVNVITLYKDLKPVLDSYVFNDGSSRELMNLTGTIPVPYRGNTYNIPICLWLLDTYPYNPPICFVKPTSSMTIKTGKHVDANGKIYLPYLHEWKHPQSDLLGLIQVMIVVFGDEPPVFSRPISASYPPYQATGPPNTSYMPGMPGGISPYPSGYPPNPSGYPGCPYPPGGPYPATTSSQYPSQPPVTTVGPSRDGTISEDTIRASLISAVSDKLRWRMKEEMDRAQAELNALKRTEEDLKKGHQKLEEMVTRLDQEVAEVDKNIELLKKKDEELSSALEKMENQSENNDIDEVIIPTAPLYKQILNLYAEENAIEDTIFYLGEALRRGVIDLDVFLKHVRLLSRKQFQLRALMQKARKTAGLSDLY
Sequence of Flap endonuclease 1 (Homo sapiens) (P39748 whole entry, looked up): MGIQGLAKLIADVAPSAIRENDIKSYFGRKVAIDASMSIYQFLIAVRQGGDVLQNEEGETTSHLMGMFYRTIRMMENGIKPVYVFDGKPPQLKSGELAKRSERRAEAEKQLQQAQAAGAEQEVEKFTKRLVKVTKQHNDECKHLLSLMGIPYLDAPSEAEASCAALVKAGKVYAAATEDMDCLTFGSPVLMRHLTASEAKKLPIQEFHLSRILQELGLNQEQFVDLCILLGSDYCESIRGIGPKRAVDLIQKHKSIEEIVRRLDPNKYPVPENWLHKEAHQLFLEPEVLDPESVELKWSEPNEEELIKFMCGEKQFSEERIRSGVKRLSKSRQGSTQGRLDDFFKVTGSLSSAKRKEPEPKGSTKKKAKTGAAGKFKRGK
Sequence of Thyrotropin receptor (Homo sapiens) (P16473 whole entry, looked up): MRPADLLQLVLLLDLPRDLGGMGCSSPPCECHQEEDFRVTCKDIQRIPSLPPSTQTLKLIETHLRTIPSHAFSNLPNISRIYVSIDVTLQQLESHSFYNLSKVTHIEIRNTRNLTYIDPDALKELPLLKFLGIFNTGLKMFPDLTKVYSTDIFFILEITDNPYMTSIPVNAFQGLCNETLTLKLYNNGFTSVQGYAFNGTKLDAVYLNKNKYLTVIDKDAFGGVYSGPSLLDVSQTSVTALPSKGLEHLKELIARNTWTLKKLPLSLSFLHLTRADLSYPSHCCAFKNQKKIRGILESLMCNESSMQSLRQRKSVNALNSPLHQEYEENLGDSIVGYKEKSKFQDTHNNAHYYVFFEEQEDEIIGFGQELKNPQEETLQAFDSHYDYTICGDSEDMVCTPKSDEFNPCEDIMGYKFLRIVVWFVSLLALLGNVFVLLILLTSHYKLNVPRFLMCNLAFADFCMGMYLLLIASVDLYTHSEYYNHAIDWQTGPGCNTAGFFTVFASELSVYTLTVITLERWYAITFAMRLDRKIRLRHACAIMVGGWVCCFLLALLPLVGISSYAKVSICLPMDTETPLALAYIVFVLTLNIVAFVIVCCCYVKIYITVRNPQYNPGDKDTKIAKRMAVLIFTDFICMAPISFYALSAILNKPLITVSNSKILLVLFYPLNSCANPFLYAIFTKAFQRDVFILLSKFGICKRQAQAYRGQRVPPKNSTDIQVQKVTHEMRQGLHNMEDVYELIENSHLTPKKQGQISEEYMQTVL

For the compound `CCCN(CCC)CCc1ccc(O)c(O)c1`, the Potency entry in [1], in [2], in assay [3], in [4], in assay [5] and in assay [7] was “inactive” in each case. Moreover, the Potency result in [9], in [10], in [12], in assay [13], in assay [14] and in [15] was “inactive” throughout. For the same compound, in assay [19], the Potency entry was “inactive”. Besides, the result in [6], in [8], in assay [11], in assay [16], in [17] and in [18] was inactive.
On to `COc1ccc2[nH]cc(CCN)c2c1`, for which the Potency result in [1], in assay [2], in [3], in assay [4], in assay [5] and in assay [7] was “inactive” each time. For the same compound, the Potency result in [9], in assay [10], in assay [12], in assay [13], in assay [14] and in [15] was “inactive” each time. Also, the result in assay [6], in [8], in assay [11], in assay [16], in assay [17] and in assay [18] was inactive.
As for `C[C@@H]1O[C@H](C[N+](C)(C)C)CS1`, the Potency entry in assay [1], in assay [2], in assay [3], in assay [4], in [5] and in assay [7] was “inactive” in each case. Also, the Potency entry in assay [20], in assay [10], in [12], in assay [14] and in assay [15] was “inactive” in each case. For the same compound, the outcome in assay [6], in assay [8], in assay [11], in assay [16], in [17] and in [18] was inactive.
With `CN1CCc2cccc(Cl)c2CC1`, the Potency entry in assay [1], in assay [2], in assay [3], in assay [4], in assay [5] and in assay [7] was “inactive” each time. The Potency entry in [9], in [10], in [12], in assay [13], in [14] and in [15] was “inactive” throughout. Besides, the call in [6], in assay [8], in assay [11], in assay [16], in [17] and in [18] was inactive.
In the case of `CP(=O)(O)C1=CCNCC1`, the Potency result in [1], in [2], in [3], in [4], in assay [5] and in [7] was “inactive” throughout. For the same compound, the Potency result in assay [9], in [10], in [12], in assay [13], in assay [14] and in assay [15] was “inactive” throughout. For the same compound, the call in [6], in assay [8], in assay [11], in assay [16], in assay [17] and in assay [18] was inactive.
For `NC(Cc1ccc(N(CCCl)CCCl)cc1)C(=O)O` (centres undefined), the Potency result in assay [1], in assay [3], in assay [4], in assay [5], in assay [20] and in assay [13] was “inactive” throughout. Also, the Potency entry in [14] and in assay [19] was “inactive” throughout. The Potency in assay [2] was 8.91 µM (active); in [9] it was 14.7 µM (active); in assay [10], 8.28 µM (active); in assay [15], 6.7 nM (active). In addition, the outcome in [6], in assay [8], in [11], in assay [16], in assay [17] and in [18] was inactive.
`O=C1C=CC(=O)C=C1`: the Potency entry in [1], in assay [2], in [3], in [4], in assay [5] and in assay [7] was “inactive” each time. Moreover, the Potency entry in assay [9], in assay [10], in assay [12], in [14], in assay [15] and in assay [19] was “inactive” in each case. The result in assay [6], in assay [8], in assay [11], in [16], in [17] and in assay [18] was inactive.
With `C[N+](C)(C)CC#CCOC(=O)Nc1cccc(Cl)c1`, the Potency result in assay [1], in assay [2], in assay [3], in [4], in [5] and in assay [7] was “inactive” throughout. Moreover, the Potency result in [20], in assay [13], in assay [14], in assay [15] and in assay [19] was “inactive” throughout. In addition, the result in [6], in assay [8], in assay [11], in [16], in assay [17] and in [18] was inactive. In addition, the Potency in assay [12] is 21.2 µM (active).
